Cycloheximide cs – counter-screen hit for Shiga toxin inhibitors, cycloheximide | cell reporter, cycloheximide protein synthesis inhibition counterscreen | max response, % | hit rate 12% among 300,000 | AID 2314; in the data active means max response mostly above about 13%, no sharp cut-off; inactive means mostly below about 14%; further: read at 38.3 µM for the half of the compounds with a filed dose
Marburg entry inh – blocks Marburg virus binding to or entry into cells | Marburg virus pseudotyped entry inhibition, cell reporter | Potency, µM (highest dose often 37.8 µM), hits mostly inhibitors | hit rate 1.8% among 300,000 | AID 540276; calls by dose curve; tested in HEK293 cells
Shiga inhibitor – blocks Shiga toxin action in Vero cells; Vero cells, Shiga toxin protein synthesis inhibition reporter; inhibition, % at 38.7 µM; hit rate 9.2% among 290,000; AID 2315; in the data active means inhibition mostly above about 28%, no sharp cut-off; inactive means mostly below about 43%
AMA1 RON2 block – inhibitors of Plasmodium falciparum AMA1-RON2 interaction. AlphaScreen AMA1-biotinylated RON2 peptide binding. Potency, µM (top dose mostly 58.2 µM), actives largely listed as inhibitors. hit rate 0.2% among 360,000. AID 720542; active means well fitted inhibition curve with a large enough effect; inconclusive means small, poorly fitted or top-dose-only effect; inactive means no such curve, though single readings can be large or run the other way; further: nearly all actives have a fitted effect of over 45% in size
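AMA1 (3D7) with his tag at 25 nM final met compounds first, then biotinylated RON2 peptide at 25 nM; detection used donor plus acceptor beads, 10 µg/mL apiece, read by AlphaScreen after 30 min at room temperature.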
LASV entry inh – Lassa virus entry inhibition | hit rate 1.2% among 300,000 | Potency, µM (titrated, usually from 37.9 µM), most hits filed as inhibitors | Lassa virus pseudotype entry inhibition, cell reporter; calls by dose curve; tested in HEK293 cells; further: nearly all actives have a fitted effect of over 50% in size
Numbers stand for hits; n = inactive; u = inconclusive; x = no result shown; [ ] = another dose, or the depositor's remark. Only a selection was taken, and hits are over-represented in it overall.

SMILES | Cycloheximide cs | Marburg entry inh | Shiga inhibitor | AMA1 RON2 block | LASV entry inh
COc1cccc(Nc2nc3cc(OC)ccc3cc2C#N)c1 | n | n | n | n | n
Cc1ccc(C)c(NC(=O)CN2C(=O)CCc3cc(S(=O)(=O)N4CCCCC4)ccc32)c1 | x | x | x | x | n
Cc1cccc(NC(=O)c2ccccc2Br)n1 | n | x | n | n | x
COc1cccc(NC(=O)Cn2c(=O)n(CCc3cccc(C)c3)c(=O)c3ccccc32)c1 | x | n | x | x | n
COc1ccc(C2CC(c3ccc(Cl)cc3)=NN2C(=O)c2cccc([N+](=O)[O-])c2)cc1 (stereo not given) | 19 | n | n | n[2.32 µM] | u
Cc1cccc(-n2c(C)nc3cc(C(=O)NCCN4CCOCC4)ccc32)c1 | x | x | x | n | x
COC(=O)c1c(SCc2ccc(C#N)cc2)nc(=O)[nH]c1C | n | u | n | n | n
CCNC(=O)O/N=C(\C)c1sc(-c2ccc(Cl)cc2)nc1C | 52 | u | 114 | n | n
CN(C)c1ccc(N=Nc2ccccc2C(=O)OCC(=O)N2CCCCCC2)cc1 | 27.7 | n | 55.8 | 17.8µM | n
CCC(C)c1ccc(OCC(=O)Nc2ccc(-c3nc4ncccc4o3)cc2)cc1 (stereo not given) | x | n | x | x | n
O=C(OCC(=O)N1CCN(C(=O)c2ccco2)CC1)c1ccccc1O | n | n | 32.5 | n | n
c1ccc(CCNc2ncnc3nc[nH]c23)cc1 | 38 | u | 45 | n | n
CCc1cccc(NC(=O)c2ccc3c(=O)n4c(nc3c2)CCCCC4)c1 | 38 | x | 76 | n | x
CCOC(=O)c1sc(-c2ccc(Br)cc2)cc1N | 54.3 | u | 113.9 | n | n
CCOc1ccc(NC(=O)Nc2cccc(C(=O)O)c2)cc1 | n | u | n | n | u
O=C(Nc1ccc2c(c1)Cc1ccccc1-2)c1ccc(Br)o1 | 34 | n | 35 | n | u
Cc1ccccc1SCCNC(=O)CCc1ccccc1 | n | x | 28.4 | x | x
CCCN1C(=O)COc2ccc(-c3n[nH]c(=O)c4ccccc34)cc21 | n | 10µM | n | n | n
CC(=O)N(C)c1ccc(N=Nc2c(C)[nH]n(-c3ccccc3)c2=O)cc1 | n | x | n | n | x
O=C(Nc1cccc(F)c1)c1ccc(-c2cccnc2)c2ccoc12 | x | x | x | n | x
COc1ccccc1NC(=O)C(Cc1ccccc1)NS(=O)(=O)c1ccc2c(c1)c(=O)n(C)c(=O)n2C (stereo not given) | x | n | x | x | u
COc1ccccc1NC(=O)Cn1cnc2c(oc3ccccc32)c1=O | n | x | n | n | x
Cc1cc(C)c[n+](-c2[nH]c(=O)sc2/C=N/NC([S-])=Nc2ccccc2)c1 | n | n | n | n | n
COc1ccc(-c2cc(C(=O)Nc3ccc(C(N)=O)cc3)c3ccccc3n2)cc1 | 16 | u | 65 | n | x
CCCCC(=O)OCC(=O)c1ccc(OCC)cc1 | 58 | n | 22 | n | u
SMILES | Cycloheximide cs | Marburg entry inh | Shiga inhibitor | AMA1 RON2 block | LASV entry inh
CC(Cc1ccccc1)NC(=O)c1cc2ccccc2o1 (stereo not given) | 59 | u | 141 | n | n
O=c1cccccc1NN=C1CCCCCC1 | 23.3 | n | 82.3 | n | n
O=C(N/N=C/c1ccc(O)cc1)c1csc2ccccc12 | n | u | n | n | u
NS(=O)(=O)c1cccc(NC(=O)c2ccc3nc[nH]c3c2)c1 | n | n | n | u | n
COC(=O)c1cc(C(=O)c2ccc(Cl)cc2)n2c(=O)/c(=C\N(C)C)sc12 | n | n | n | n | n
CC(=O)N1CCCc2cc(S(=O)(=O)N3CCCC(C(=O)N4CCN(c5ccccc5)CC4)C3)ccc21 (stereo not given) | n | x | n | n | n
CC1CCC2(CC1)NC(=O)N(CC(=O)NCc1ccc(Cl)cc1)C2=O (stereo not given) | x | n | x | n | n
Cc1ccc2nc3ccc(N4CCN(C)CC4)nn3c(=O)c2c1 | 32 | n | 57 | n | n
O=c1c2c(nc3cc(-c4ccccc4Cl)[nH]n13)CCS2 | 37.6 | u | 77.7 | n | n
CC(=O)Nc1sc2c(c1C(c1ccc(F)cc1)N1CCOCC1)CCCC2 (stereo not given) | n | 13µM | n | n | n
O=C(Nc1nnc(-c2ccc3c(c2)CCCC3)o1)c1ccc(Cl)cc1Cl | n | x | n | n | x
Cc1ccc(S(=O)c2snnc2C)cc1 (stereo not given) | n | u | n | n | n
COc1cc2nc(NCCc3ccccc3)n3nc(-c4cccnc4)nc3c2cc1OC | x | n | x | x | x
C=CCN(c1ccc(C(=O)NCCSc2ccccc2)cc1)S(C)(=O)=O | 33.4 | x | 119.7 | n | x
CN(C(=O)COC(=O)c1cc2ccccc2cc1O)c1ccccc1 | x | x | x | n | x
S=C(NCCCc1ccccc1)NC1CCCCC1 | 47 | n | 71 | n | n
COC(=O)c1sccc1NC(=O)CSc1cccc(Cl)c1Cl | 11.6 | n | n | n | n
Cc1ccc2oc(-c3cccc(NC(=O)c4sc5c([N+](=O)[O-])cccc5c4Cl)c3)nc2c1 | x | n | x | x | n
O=C(NC1CCCCCC1)c1cc2c(=O)n3ccccc3nc2s1 | 29 | n | 75 | n | n
O=C(NCc1ccncc1)c1cccc(S(=O)(=O)NCc2ccccc2)c1 | n | x | n | n | x
O=C(NNc1nc2ccccc2nc1C(F)(F)F)c1ccccc1 | n | u | n | n | n
CCc1ccc(/C=C\C(=O)N2CCCC2)cc1 | x | u | x | n | n
CC1CCc2c(sc(NC(=O)C3CCCO3)c2C#N)C1 (stereo not given) | 37 | n | 107 | n | u
CCC(=O)Nc1ccc(-c2nc3ccccc3c(=O)o2)cc1 | 28 | n | 79 | n | u
COc1ccc(/C=N\NC(=O)c2sccc2C)cc1Cn1nc(C)cc1C | 42 | x | 105 | n | x
SMILES | Cycloheximide cs | Marburg entry inh | Shiga inhibitor | AMA1 RON2 block | LASV entry inh
CCCc1cc(C(=O)NCc2ccco2)no1 | 15.3 | x | 71.5 | n | x
COc1ccc(-c2csc(NC(=O)c3ccccc3F)c2C(=O)O)cc1 | 36 | x | 59 | n | x
Cc1c(CC(=O)NCC(=O)O)c(=O)oc2cc3c(cc12)CCC(C)(C)O3 | n | x | n | n | x
CCC(C)(C)C1CCc2[nH]nc(C(=O)NCc3ccc(OC)cc3)c2C1 (stereo not given) | x | x | x | n | x
O=C(NCc1cccnc1)C1CC(c2ccc(F)cc2)=NO1 (stereo not given) | n | n | n | n | u
C#CCNc1ccc2c(c1)OC[C@H](C)NS2(=O)=O | x | x | x | x | n
CCOC(=O)c1nc(-c2ccccc2)oc1N(C)C | 17 | n | n | n | n
Cc1ccc2c3c([nH]c2c1C)-c1nonc1CC3 | 20 | n | 44 | n | n
COc1ccc(C2=NN(CN3C(=O)C(=O)c4ccccc43)C(c3cccc([N+](=O)[O-])c3)C2)cc1 (stereo not given) | 13 | n | 117 | n | n
COC(=O)Cn1c(=N)n(CCN2CCCCC2)c2ccccc21 | n | n | n | n | n
CCOC(=O)C1(Cc2cccc(OC)c2)CCCN(C(=O)CNC(C)=O)C1 (stereo not given) | 38.5 | u | x | n | n
CCOc1cc(CNc2ccc(N3CCOCC3)cc2)cc(Br)c1OCC | n | n | n | 14µM | n
Cc1ccccc1-c1cc2c(nn1)-c1ccccc1C2=O | n | u | 83 | n | u
COC(=O)c1sccc1S(=O)(=O)Nc1ccc(C)cc1 | 16.0 | x | n | n | x
COC(=O)[C@@]1(C=C[C@@H](C)[C@H](OC)c2ccccc2Br)[C@@H]2OCCC[C@@H]21 | x | n | x | x | x

Screening data (PubChem)
